# The sample as a whole holds a higher share of hits than the screen did.
# NS1 inh: blocks influenza NS1 protein function; Potency, µM (titrated, usually from 46.1 µM); actives 0.4% (n = 270,000); calls by dose curve; also: actives are rising curves; nearly all actives have a fitted effect of over 50% in size
#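 Recovery from NS1-induced slow growth read by OD600 in budding yeast switched to galactose assay medium (pH 6.0, -URA) at 1:100 dilution. Compound 23 nl per well; the matching strain lacking NS1 serves as control.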
# Cycloheximide cs: counter-screen for Shiga toxin inhibitors: cycloheximide protein synthesis inhibition. actives 12% (n = 300,000). max response, %. cell reporter, cycloheximide protein synthesis inhibition counterscreen; in the data active = max response mostly above about 13%, no sharp cut-off; inactive = mostly below about 14%; also: read at 38.3 µM for the half of the compounds with a filed dose
# AmpC no deterg: inhibitors of E. coli AmpC beta-lactamase without detergent; actives 0.52% (n = 330,000); Potency, µM (top dose mostly 57.1 µM), actives largely listed as inhibitors; P00811; AmpC nitrocefin hydrolysis, absorbance 480 nm, 0.0001% Triton; also: nearly all actives have a fitted effect of over 20% in size
# Target sequence (P00811 whole entry, looked up): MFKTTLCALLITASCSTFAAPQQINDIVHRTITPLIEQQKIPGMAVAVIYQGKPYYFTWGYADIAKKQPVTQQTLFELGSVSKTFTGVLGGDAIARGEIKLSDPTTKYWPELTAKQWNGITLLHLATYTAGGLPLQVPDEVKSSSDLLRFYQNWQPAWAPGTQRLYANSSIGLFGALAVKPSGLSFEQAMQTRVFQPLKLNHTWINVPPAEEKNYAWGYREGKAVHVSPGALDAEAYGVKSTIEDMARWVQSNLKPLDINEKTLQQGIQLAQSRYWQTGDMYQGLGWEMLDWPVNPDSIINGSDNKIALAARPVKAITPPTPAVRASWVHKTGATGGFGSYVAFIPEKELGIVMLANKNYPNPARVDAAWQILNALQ
#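 20 mM phosphate pH 7.0 + 0.01% (detergent screen) or 0.0001% Triton X-100; 5.3 nM AmpC reagent; cpd preinc 15 min RT; nitrocefin (800 uM stock) to start; A480 q20 s × 4 min; Activity was normalised to no-enzyme and no-compound control wells.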
# Shiga toxin inh: Shiga toxin inhibition | Vero cells, Shiga toxin protein synthesis inhibition reporter | inhibition, % at 38.7 µM | actives 9.2% (n = 290,000) | AID 2315; in the data active = inhibition mostly above about 28%, no sharp cut-off; inactive = mostly below about 43%
# AmpC inh detg: AmpC beta-lactamase inhibition with detergent present; Potency, µM (highest dose often 114 µM), most hits filed as inhibitors; AID 485294; actives 0.041% (n = 370,000); AmpC hydrolysis of nitrocefin, absorbance 480 nm, 0.01% Triton; also: nearly all actives have a fitted effect of over 25% in size
#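 AmpC (5.3 nM in the dispensed reagent) in 20 mM phosphate pH 7.0 with 0.01% (detergent screen) or 0.0001% Triton X-100 was preincubated with compounds for 15 min at room temperature. Nitrocefin was then added from an 800 uM solution, and hydrolysis was followed at 480 nm.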
# Hits are given with their value; – = inactive; ? = inconclusive; · = no result given; + = active, no number; [ ] = dose if it differs, or a comment. Unless noted, calls follow the shape of the dose curve; as a rule, active = well fitted curve in the direction sought with a large enough effect; inconclusive = small, poorly fitted or top-dose-only effect, or another doubt; inactive = no such curve, though single readings can be large; an effect the other way counts as inactive or inconclusive.
SMILES,NS1 inh,Cycloheximide cs,AmpC no deterg,Shiga toxin inh,AmpC inh detg
Cc1cccc(C(=O)NCC(=O)OCc2cc(=O)n3nc(C)sc3n2)c1,·,·,·,·,–
O=C1C=CC(=O)C(Cl)=C1,·,–,·,–,·
Cc1cc(C=C2C(=O)NC(=S)NC2=O)c(C)n1C1CCCC1,·,43.4,–,70.7,–
CCOC(=O)c1ccccc1NC(=O)c1nn(C)c2c1COc1ccccc1-2,·,·,·,·,–
Cc1cccc(OCC(=O)NNC(=O)Nc2cccc(Cl)c2)c1C,–,–,–,–,–
Cc1cccc(C)c1OCc1nc2ccccc2[nH]1,–,–,–,–,–
COc1ccc2nc(SC)c(C#N)cc2c1,–,–,–,–,–
CCN1CCN(c2cc(C)c3cc(NC(=O)CCC(=O)N4CCN(c5ccccc5OC)CC4)ccc3n2)CC1,–,17.2,–,–,–
CCNc1nc(NCC)nc(NS(=O)(=O)c2ccc(N)cc2)n1,–,–,–,–,–
Cc1cc2nccc(-c3ccc(OCCCF)cc3)n2n1,–,–,–,–,–
O=C(NN=C1CCCC1)c1cc(Br)ccc1O,–,23,7.9µM,–,?
Cc1ccc(/C=N/NC(=O)c2cccc([N+](=O)[O-])c2)o1,–,–,–,–,?
CCn1c(C(=O)NCc2ccccc2C)cc2oc3ccccc3c21,·,·,·,·,–
Cc1cc(/C=C(\C#N)C(=O)Nc2ccccc2)c(C)n1-c1ccc(C(=O)O)cc1,–,–,–,–,–
CCOc1ccc(C(=O)CSc2nnc(N)s2)cc1,–,–,–,73,?
COc1ccc(NC(=O)/C=C/c2ccccc2)c([N+](=O)[O-])c1,–,65.2,–,126.1,–
Cc1c(C(=O)OCC(=O)N(C)CC(=O)Nc2ccc(F)cc2)oc2ccccc12,·,·,–,·,–
CN(Cc1ccccc1)C(=O)c1ccc(NC(=O)C2CCN(C(=O)OC(C)(C)C)CC2)cc1,·,·,–,·,·
CC12CCC(C/C1=N/OC(=O)c1cccc([N+](=O)[O-])c1)C2(C)C (stereo unspecified),·,–,–,–,–
CC(=O)Oc1cccc(Nc2ncnc3ccccc23)c1,–,19,–,·,–
CCC(Sc1nc2ccsc2c(=O)n1Cc1ccc(C(=O)O)cc1)C(=O)Nc1ccc(C)c(Cl)c1 (stereo unspecified),–,–,8.9µM,–,–
CC(=O)c1ccc(NC(=O)C(C)Sc2ccccn2)cc1 (stereo unspecified),–,34,–,77,–
CCc1ccc2nc(SCC(=O)NCC3CCCO3)c(C#N)cc2c1 (stereo unspecified),–,–,–,–,–
O=C1/C(=C/c2ccccc2F)SC(=S)N1CCC(=O)N1CCCCC1CCO (stereo unspecified),–,30.5,–,–,–
O=C(Nc1cccc(Cl)c1)Nc1cccc(Cl)c1,–,19.6,–,68.5,–
SMILES,NS1 inh,Cycloheximide cs,AmpC no deterg,Shiga toxin inh,AmpC inh detg
CNC(=O)c1ccc2nc(Cc3ccccc3)oc2c1,·,·,·,·,–
N=c1oc2cc(O)ccc2cc1C(=O)Nc1ccccn1,–,14,–,52,–
Cc1nnc(SCC(=O)N2CCCCC2)s1,–,18,–,34,–
O=C(COC(=O)CC12CC3CC(CC(C3)C1)C2)Nc1cccnc1Cl,–,25.2,–[2.29 µM],–,–
O=C1CCC(C(=O)N2CCC(CO)CC2)CN1Cc1ccc(Cl)cc1 (stereo unspecified),–,–,–,–,–
Cc1cccc(N2CCN(C(=O)Cc3ccccc3[N+](=O)[O-])CC2)c1C,–,27,–,–,–
CC(=O)Nc1ccccc1C(=O)C(=O)Nc1ccc(C)c(F)c1,?,59,–,103,–
COCCCNC(=O)COC(=O)c1ccc(-c2nc3ccccc3s2)s1,·,47.5,–,75.7,?
CCOC(=O)c1cc(NC(=O)Nc2cc(C)ccn2)c(C)nc1C,·,–,–[11.4 µM],39,?
O=C(N/N=C/c1cccc([N+](=O)[O-])c1)c1cc2ccccc2o1,–,–,–,–,?
CCN(CC)C(=O)Oc1ccc2ccccc2c1Cl,–,43,–,80,–
Cc1cc(NS(=O)(=O)c2ccc(NC(=O)COc3ccc(Br)cc3)cc2)nc(C)n1,–,–,–,–,–
COc1cc(/C=C/C(=O)OCC(=O)NC2CCCCCCC2)ccc1O,·,·,–,·,·
O=c1oc2ccccc2n1CSC1=NCCS1,–,19.4,–,–,?
CCCCn1nnc(NC(=O)c2ccc(-c3ccccc3)cc2)n1,–,41,–,+,–
Cc1cc(/C(N)=N/OC(=O)c2ccccc2Cl)no1,–,21,–,38,–
C=CCNC(=O)c1ccc(-n2cccc2)cc1,·,30,–,–,?
COc1ccc(S(=O)(=O)NCc2cccnc2)c2ccccc12,–,–,–,–,–
Cc1noc(C)c1-c1ccc2ncnc(NCc3cc(F)cc(F)c3)c2c1,·,–,·,–,·
Oc1ccc(Br)cc1-c1ccn[nH]1,–,–,–,42,–
Nc1c(-c2cccc([N+](=O)[O-])c2)nc2ccccn12,?,112,–,82,?
O=C(Nc1ccc(C(=O)N2CCCC2)cc1)c1ccccc1[N+](=O)[O-],·,–,–,–,–
O=C(NCc1cc([N+](=O)[O-])ccc1O)c1cccnc1Sc1ccc(Cl)cc1,–,40,–,43,–
O=C(NC1=NC2CCCCC2N1)c1ccccc1 (stereo unspecified),–,34,–,97,–
CCOC(=O)N/N=C/c1ccccc1F,–,33,–,83,–
SMILES,NS1 inh,Cycloheximide cs,AmpC no deterg,Shiga toxin inh,AmpC inh detg
Cc1cc(NC(=O)c2ccccc2F)nc2c1c(=O)oc1ccccc12,·,–,–,–,–
CC(NC(=O)C1=CC=CN2CCS(=O)(=O)N=C12)c1ccc(Cl)c(Cl)c1 (stereo unspecified),·,·,–,·,·
COc1ccc(CCN2CCCC(CN(C)C(=O)c3ccoc3)C2)cc1 (stereo unspecified),–,51.8,–,142.2,–
COC(=O)c1ccc(C2Nc3c(C)cccc3-c3cc(C)nn32)cc1 (stereo unspecified),·,·,·,·,–
O=C(/C=C/c1ccco1)Nc1nc(-c2ccccn2)cs1,·,49,–,53,–
O=C(COc1ccc(Br)cc1Cl)N1CCN(c2ccccn2)CC1,–,–,–,–,–
CCOC(=O)C1=C(c2ccccc2)N=c2s/c(=C\c3ccco3)c(=O)n2C1c1cccs1 (stereo unspecified),–,–,13µM,–,–
Cc1ccccc1-c1nc2sc3c(c2c(=O)n1N)CCCC3,–,43,–,75,?
O=C(NNC1=Nc2ccccc2SC1)c1ccc(F)cc1,–,–,–,–,–
CCOc1ccc(OCCn2ccnc2)cc1,–,–,–,–,–
CCc1ccccc1NC1Nc2cc(C)nn2S1 (stereo unspecified),·,–,–,–,–
O=C(/C=C/c1ccccc1[N+](=O)[O-])N1CCCCC1,·,–,–,65.6,–
CCc1ccc(-c2cc(C(=O)N/N=C/c3c[nH]c4ccccc34)[nH]n2)cc1,·,35,–,106,–
COc1cccc(C(=O)N(C)CC(=O)Nc2ccc(F)c(F)c2F)c1,–,–,–,–,–
C/C(=N/O)c1ccccn1,–,–,–,–,?
CC1CCc2c(sc(NC(=O)COc3ccccc3C(C)(C)C)c2C#N)C1 (stereo unspecified),·,·,·,·,–
COc1ccc2oc(=N)c(C(=O)Nc3ccccc3Cl)cc2c1,?,39,–,49,–
CN(C)c1ccc2c(c1)N=C(c1ccco1)OP2(=S)N1CCOCC1 (stereo unspecified),–,31,–,77,–
CCOc1ccc(OCC(=O)Nc2ccccc2C(F)(F)F)cc1,–,22.8,–,–,–

# Bioassay records deposited in PubChem BioAssay by National Center for Advancing Translational Sciences (NCATS).
